Test results published in the supplement of paper PMC9694430.

Assays:
Test in all cases: thermal shift delta Tm vs DMSO control; higher = stronger stabilization (binding)
Settings in all cases: 12.5 µM; protein concentration 2 µM
LOC_OS01G57100-cb003 = system: LOC_OS01G57100-cb003
In short: (§1)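 Rice kinase domain constructs, made in E. coli and purified, were placed in 96-well plates at 2 μM in 19.5 μl of 100 mM potassium phosphate pH 7.5, 150 mM NaCl, 10% glycerol and 5 × SYPRO Orange, with compound in DMSO. A temperature ramp from 25°C to 95°C at 0.05°C/s was used for differential scanning fluorimetry. The melting temperature shift is a triplicate mean compared with DMSO-only protein, derived from Boltzmann fits.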

LOC_OS01G60330-cb001 = system: LOC_OS01G60330-cb001
In short: as §1

LOC_OS01G60700-cb002 = system: LOC_OS01G60700-cb002
In short: as §1

LOC_OS01G63280-cb003 = system: LOC_OS01G63280-cb003
In short: as §1

LOC_OS01G67340-cb003 = system: LOC_OS01G67340-cb003
In short: as §1

LOC_OS01G70970-cb002 = system: LOC_OS01G70970-cb002
In short: as §1

LOC_OS02G07810-cb001 = system: LOC_OS02G07810-cb001
In short: as §1

LOC_OS02G08530-cb003 = system: LOC_OS02G08530-cb003
In short: as §1

LOC_OS02G14120-cb001 = system: LOC_OS02G14120-cb001
In short: as §1

LOC_OS02G17970-cb001 = system: LOC_OS02G17970-cb001
In short: as §1

LOC_OS02G45750-cb003 = system: LOC_OS02G45750-cb003
In short: as §1

LOC_OS02G54510-cb004 = system: LOC_OS02G54510-cb004
In short: as §1

LOC_OS03G04050-cb001 = system: LOC_OS03G04050-cb001
In short: as §1

LOC_OS03G12390-cb001 = system: LOC_OS03G12390-cb001
In short: as §1

LOC_OS03G27990-cb004 = system: LOC_OS03G27990-cb004
In short: as §1

LOC_OS03G50450-cb001 = system: LOC_OS03G50450-cb001
In short: as §1

LOC_OS03G50810-cb003 = system: LOC_OS03G50810-cb003
In short: as §1

LOC_OS04G35114-cb001 = system: LOC_OS04G35114-cb001
In short: as §1

LOC_OS04G38480-cb003 = system: T1, LOC_OS04G38480-cb003
T1 sequence (whole entry): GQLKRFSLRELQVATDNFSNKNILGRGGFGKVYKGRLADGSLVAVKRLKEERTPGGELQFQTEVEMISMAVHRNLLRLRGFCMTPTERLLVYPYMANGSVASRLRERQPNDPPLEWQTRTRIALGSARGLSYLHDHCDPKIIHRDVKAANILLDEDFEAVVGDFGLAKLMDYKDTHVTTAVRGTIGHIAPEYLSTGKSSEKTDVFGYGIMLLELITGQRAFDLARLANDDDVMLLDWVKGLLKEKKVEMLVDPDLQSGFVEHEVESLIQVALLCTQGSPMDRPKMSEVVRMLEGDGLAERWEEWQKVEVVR
In short: as §1

LOC_OS04G41100-cb001 = system: T2, LOC_OS04G41100-cb001
T2 sequence (whole entry): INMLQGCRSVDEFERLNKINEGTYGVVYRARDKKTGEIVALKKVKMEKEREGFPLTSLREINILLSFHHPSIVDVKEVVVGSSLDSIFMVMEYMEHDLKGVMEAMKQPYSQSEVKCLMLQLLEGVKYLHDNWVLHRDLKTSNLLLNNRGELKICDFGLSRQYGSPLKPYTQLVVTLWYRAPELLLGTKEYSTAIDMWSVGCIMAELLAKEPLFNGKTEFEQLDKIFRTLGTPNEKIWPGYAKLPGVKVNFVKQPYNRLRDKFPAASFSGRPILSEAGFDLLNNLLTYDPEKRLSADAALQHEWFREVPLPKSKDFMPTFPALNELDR
In short: as §1
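Note: purified Escherichia coli-expressed rice kinase domain construct.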

| Compound | thermal shift delta Tm (LOC_OS01G57100-cb003) [°C] | thermal shift delta Tm (LOC_OS01G60330-cb001) [°C] | thermal shift delta Tm (LOC_OS01G60700-cb002) [°C] | thermal shift delta Tm (LOC_OS01G63280-cb003) [°C] | thermal shift delta Tm (LOC_OS01G67340-cb003) [°C] | thermal shift delta Tm (LOC_OS01G70970-cb002) [°C] | thermal shift delta Tm (LOC_OS02G07810-cb001) [°C] | thermal shift delta Tm (LOC_OS02G08530-cb003) [°C] | thermal shift delta Tm (LOC_OS02G14120-cb001) [°C] | thermal shift delta Tm (LOC_OS02G17970-cb001) [°C] | thermal shift delta Tm (LOC_OS02G45750-cb003) [°C] | thermal shift delta Tm (LOC_OS02G54510-cb004) [°C] | thermal shift delta Tm (LOC_OS03G04050-cb001) [°C] | thermal shift delta Tm (LOC_OS03G12390-cb001) [°C] | thermal shift delta Tm (LOC_OS03G27990-cb004) [°C] | thermal shift delta Tm (LOC_OS03G50450-cb001) [°C] | thermal shift delta Tm (LOC_OS03G50810-cb003) [°C] | thermal shift delta Tm (LOC_OS04G35114-cb001) [°C] | thermal shift delta Tm (LOC_OS04G38480-cb003) [°C] | thermal shift delta Tm (LOC_OS04G41100-cb001) [°C] |
| --- | --- | --- | --- | --- | --- | --- | --- | --- | --- | --- | --- | --- | --- | --- | --- | --- | --- | --- | --- | --- |
| Cc1ccc(NC(=O)c2ccc(CN3CCN(C)CC3)cc2)cc1Nc1nc(-c2cccnc2)cs1 [Masitinib (AB1010)] | 0.04 | 1.59 | 0.59 | 0.19 | -0.46 | 0.24 | 0.34 | 0.9 | 0.12 | 0.55 | 0.39 | 0.33 | 0.47 | 0.28 | 0.29 | 0.58 | 0.26 | 0.04 | 0.69 | 0.53 |
| COc1cc2ncnc(Sc3nnc(C)s3)c2cc1OC | 0.73 | 0.26 | 0.74 | -0.21 | 0.41 | -0.08 | -0.06 | 0.96 | 2.55 | -0.07 | 2.63 | 0.34 | 0.71 | -0.23 | 0.56 | 0.5 | 0.54 | 2.86 | 0.54 | 0.9 |
| C=CCc1ccc(O)c(-c2ccc(O)c(CC=C)c2)c1 [Honokiol] | 2.73 | 0.73 | 1.34 | 1.12 | 1.09 | 0.71 | 1.8 | 1.59 | 0.96 | 1.32 | -0.57 | 0.26 | 0.72 | -0.04 | 0.52 | 0.5 | 0.47 | 0.36 | 1.32 | 0.48 |
| C[C@]1(O)C[C@@H](c2nc(-c3ccc4ccc(-c5ccccc5)nc4c3)c3c(N)nccn32)C1 [Linsitinib (OSI-906)] | 0.52 | 1.43 | 1.07 | 2.13 | 0.12 | 0.38 | 1.27 | 0.86 | 0.29 | 0.89 | 0.76 | 0.75 | 0.57 | 0.37 | 0.12 | 0.28 | 0.6 | 3.89 | 1.28 | 0.85 |
| O=C1CCc2c(Oc3ccc4c(c3)[C@@H]3[C@H](O4)[C@H]3c3nc4cc(C(F)(F)F)ccc4[nH]3)ccnc2N1 [Lifirafenib (BGB-283)] | 2.04 | 3.33 | 1.67 | 8.07 | 1.66 | 0.46 | 1.17 | 1.38 | 2.67 | 2.49 | 2.06 | 5.22 | 0.52 | 0.76 | 0.6 | 0.51 | 0.57 | 0.81 | 3.35 | 0.63 |
| O=C1NC(=O)C(c2cnc3ccccn23)=C1c1cn2c3c(cc(F)cc13)CN(C(=O)N1CCCCC1)CC2 | 1.16 | 3.68 | 2.25 | 0.82 | 0.19 | 0.64 | 1.59 | 1.8 | 0.04 | 2.16 | 0.77 | 0 | 0.57 | 4.58 | 0.13 | 0.64 | 0.95 | 1.35 | 1.47 | 1.44 |
| COc1ccc(F)c(F)c1C(=O)c1cnc(NC2CCN(S(C)(=O)=O)CC2)nc1N | 0.71 | 0.06 | 0.31 | -0.18 | 1.43 | 0.03 | 0.5 | 0.57 | -0.08 | -0.09 | 1.63 | -0.08 | 0.26 | -0.05 | 0.19 | 0.18 | 0.05 | 0.62 | 1.07 | 0.79 |
